Most compounds without a hit are left out; they make up all but 19% or so of the library.
HT1080 IDH1KD tx: HT-1080 IDH1 knockdown cell toxicity (counter line); Potency, µM (top dose mostly 46.1 µM), for inactives: top-dose activity, negative = toxicity, usual class: cytotoxic; AID 686971; 360,000 tested, 2% active; HT-1080 IDH1 knockdown viability, ATP luminescence, 48 h;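 note: potency is the fitted concentration of half-maximal effect; 0% = DMSO wells and -100% = cell-free medium wells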
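Viability of IDH1-knockdown HT-1080 fibrosarcoma cells was assessed by CellTiter-Glo after 48 h at 37 °C with titrated compound; concentration-effect curves were classified by fit quality and response size.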
HT1080-NT tox: kills 2HG-producing HT-1080-NT fibrosarcoma cells | Potency, µM (highest dose often 46.1 µM), without a hit: at the top dose activity, negative = less viability, usual class: cytotoxic | HT-1080-NT fibrosarcoma viability, CellTiter-Glo ATP luminescence, 48 h | 360,000 tested, 1.6% active;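 note: NT is the 2HG producing partner of a matched IDH1 knockdown line; potency is the fitted concentration of half-maximal effect; 0% = DMSO-treated cells and -100% = media-only wells without cells; nearly all actives have a fitted effect of over 55% in size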
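Fibrosarcoma NT cells, 750 per well in 5% FBS RPMI, were exposed to compound for 48 hours. Viability: CellTiter-Glo luminescence.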
TDP1 cell CPT: DT40-hTDP1 cell growth loss with CPT; chicken DT40 Tdp1-/-;hTDP1 cells + 20 nM CPT, ATP luminescence, 48 h; Potency, µM (highest dose often 46.2 µM), for inactives: at the highest dose activity change, negative = growth inhibition, actives largely listed as inhibitors; 420,000 tested, 12% active; AID 686979; note: potency is the fitted concentration of half-maximal effect; nearly all actives have a fitted effect of over 55% in size
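Chicken DT40 Tdp1-/- cells complemented with human TDP1, 400 cells/well, exposed to compounds plus 20 nM camptothecin for at least 48 h at 37 C; viability read as ATP content by CellTiter-Glo luminescence.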
TDP1 cell noCPT: qHTS for Inhibitors of human tyrosyl-DNA phosphodiesterase 1 (TDP1): qHTS in cells in absence of CPT; DT40 Tdp1-/- hTDP1 cells, no CPT, ATP luminescence, 48 h; Potency, µM (highest dose often 46.2 µM), for inactives: top-dose activity change, negative = growth inhibition, most hits filed as inhibitors; 420,000 tested, 15% active; note: potency is the fitted concentration of half-maximal effect; nearly all actives have a fitted effect of over 55% in size
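Compound effects on proliferation are scored in DT40 Tdp1-/-;hTDP1 cells in the absence of CPT. ATP levels (CellTiter-Glo luminescence) are recorded after a ≥48 hr, 37 °C incubation.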
IL1B secr inh: inflammasome signaling inhibition, IL-1 beta readout; THP-1 LPS/ATP IL-1B secretion, AlphaLISA, 16 h; stronger effect = lower value; activity change, % at 57.5 µM; 360,000 tested, 4.7% active; AID 743279; in the data active = activity change below about -50%; inconclusive = mostly about -30% to -49%
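THP-1 cells pretreated 1 hr with compounds (up to 57.5 uM final), then stimulated with LPS (250 ng/mL final) plus ATP (1.25 mM final); secreted IL-1B measured by AlphaLISA after 16 hr, decreased signal indicating inhibition.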
Starred values were filed as active, the others as inactive; i = inactive; ? = inconclusive; nt = not tested or not shown; [ ] = remark or other dose. Unless noted, calls come from the whole dose curve; as a rule, active = well fitted curve in the direction sought with a large enough effect; inconclusive = small, poorly fitted or top-dose-only effect, or another doubt; inactive = no such curve, though single readings can be large; an effect the other way counts as inactive or inconclusive. Unless noted, % is set by controls: 0 for no effect and ±100 for the full control effect.

SMILES	HT1080 IDH1KD tx	HT1080-NT tox	TDP1 cell CPT	TDP1 cell noCPT	IL1B secr inh
Cc1ccn2cc(-c3ccc4c(c3)NC(=O)CO4)nc2c1	1.9%	16.6%	0.0%	-23.7%	-12.9
CCOc1ccc(S(=O)(=O)N2c3ccccc3CC2C)cc1 (stereo not drawn)	?	3.16µM*	0.651µM*	0.92µM*	35.8
C=C1/C(=C\C=C2/CCC[C@]3(C)C([C@H](C)CCCC(C)(C)O)CC[C@@H]23)C[C@@H](O)C[C@@H]1O (stereo partly drawn)	nt	nt	?	-21.3%[4.12 µM]	nt
O=C(NCCCc1ccccc1)N1CCOCC1	7.7%	-10.5%	10.8%	4.9%	13.9
Cc1cc(C)cc(OCC(=O)N2N=C(C(F)(F)F)CC2(O)C(C)(C)C)c1 (stereo not drawn)	16.4µM*	18.4µM*	?	?	1.9
O=C(O)c1ccccc1-c1ccccc1C(=O)NCCCO	-11.6%	5.3%	-21.2%	0.7%	2.2
Cc1cc(C(=O)NCC2CCC3(CCN(Cc4ccc(-c5ccccc5)cc4)CC3)O2)n(C)n1 (stereo not drawn)	nt	nt	?	4.61µM*	nt
CCOc1ccccc1NC(=O)CN1C(=O)COc2ccccc21	7.3%	-1.4%	0.2%	-6.3%	-8.0
O=C(NCc1ccccc1)C1c2ccccc2OCC(=O)N1Cc1ccc2c(c1)OCO2 (stereo not drawn)	?	-0.6%	?	?	12.0
CCN1CCN(CCCOc2ccccc2-c2ccccc2)CC1	-17.2%	-19.3%	?	?	-4.9
CC1(C(=O)NCc2ccccc2Br)CCN1C(=O)Cc1ccc(-c2ccccc2)cc1 (stereo not drawn)	?	16.4µM*	?	?	-11.2
Cc1cccc(N2CCN(C(=O)c3cc(S(=O)(=O)N(C)C)ccc3N3CCCC3)CC2)c1C	-18.1%	-17.0%	?	?	-57.5*
COc1ccc(NC(=O)c2ccccc2N(Cc2ccccc2)S(C)(=O)=O)c(OC)c1	-17.1%	3.8%	23.1µM*	?	-9.5
O=C1c2ccccc2NC(c2cccc(O)c2)N1O (stereo not drawn)	11.2%	10.3%	1.2%	14.7%	57.3
O=C(COc1ccc(Cl)cc1Br)N1CCN(S(=O)(=O)c2ccccc2)CC1	-6.9%	-2.9%	?	?	?
C/C=C1\NC(=O)[C@H](C)NC(=O)[C@@H](NC(=O)[C@H](Cc2ccc(O)cc2)NC(=O)[C@@H](NC(=O)/C(C)=C/C)C(C)C)[C@@H](C)OC(=O)[C@H](CCCc2ccc(O)cc2)NC(=O)[C@@H](CCC(=O)OC)NC1=O	-11.7%	26.7%	2.1%	6.4%	22.9
COc1ccc(NC(=S)N2CCN(CCN3C(=O)c4cccc5cccc(c45)C3=O)CC2)cc1	10.4%	-5.4%	-13.0%	?	28.3
CCN(Cc1ccccc1)c1cc2c(c3c1ccn3C)C1CCC2C1 (stereo not drawn)	-5.9%	0.2%	23.1µM*	23.1µM*	-6.0
CCOc1cc(N2CCOCC2)c(OCC)cc1NC(=O)CSc1ncccc1C(=O)O	-6.4%	-3.1%	?	6.51µM*	19.1
O=[N+]([O-])c1cc(S(=O)(=O)NCCN2CCOCC2)ccc1Sc1nnnn1-c1ccccc1	?	?	5.8µM*	6.51µM*	-99.8*
COc1ccc(-c2noc3c2-c2nc(-c4ccc(Br)cc4)sc2CC3)cc1	9.3%	15.6%	-0.9%	-16.0%	26.8
CCC(=O)c1ccc(OCC(O)CN(CCc2ccccc2)Cc2ccccc2)cc1 (stereo not drawn)	-9.8%	?	?	20.6µM*	-80.0*
Cc1ccc2nc(-c3ccc(NC(=S)NCCC(C)C)cc3)sc2c1	18.3%	10.6%	0.4%	?	-9.2
CCOC(=O)c1sc(Nc2ccc(C)cc2C)nc1C	-5.3%	-12.0%	?	15.8µM*	-17.1
CCOc1ccc(C(=O)c2cnc3ccc(Cl)cc3c2S(=O)(=O)c2ccc(C)cc2)cc1	nt	nt	5.8µM*	5.17µM*	nt
SMILES	HT1080 IDH1KD tx	HT1080-NT tox	TDP1 cell CPT	TDP1 cell noCPT	IL1B secr inh
O=C(NCc1cccc(Cl)c1)c1cccc2c(-c3cccnc3)coc12	-24.6%	-13.5%	16.4µM*	?	?
Cn1c(NCc2ccccc2)nc2cc(-c3cccc(C(F)(F)F)c3)sc2c1=O	7.6%	12.0%	?	18.4µM*	0.0
O=C(COC(=O)c1cccc(O)c1)NCc1ccc2c(c1)OCO2	5.8%	0.9%	-2.6%	23.3%	8.7
Cc1ccccc1OCCC(=O)N1CCN(S(=O)(=O)c2ccc(Br)cc2)CC1	-13.4%	-10.9%	?	23.1µM*	-13.4
COc1ccc(CCC(=O)N2CCN(c3ccc([N+](=O)[O-])cc3)CC2)cc1OC	-8.7%	0.4%	?	14.6µM*	?
O=S(c1cc(Cl)cc(Cl)c1O)c1cc(Cl)cc(Cl)c1O	?	?	-6.3%	?	-67.5*
CN(CC1CCCO1)S(=O)(=O)c1ccc(C(=O)Nc2ccccc2F)cc1 (stereo not drawn)	17.5%	1.6%	0.8%	?	i
CCOCCOC(=O)c1[nH]c2c(c1C)C(=O)CC(c1cccs1)C2 (stereo not drawn)	0.461µM*	0.461µM*	1.03µM*	0.82µM*	45.0
Cc1cc(C(=O)Cn2cc(C(F)(F)F)ccc2=O)c(C)n1-c1ccccc1	-6.7%	-11.2%	?	?	-19.8
CCOC(=O)c1c(C)n(C)c2ccc(OCC(O)CN3CCN(C)CC3)cc12 (stereo not drawn)	-1.7%	8.7%	-3.7%	-9.9%	-20.1
CCOC(=O)C1=C(C)NC(=S)NC1c1ccc(OCC(=O)N2CCCCCC2)cc1 (stereo not drawn)	-0.8%	0.3%	?	-11.1%	5.6
CC(=O)NCCNc1nc2c(-c3ccccc3)nnn2c2ccccc12	-11.6%	-7.6%	?	8.2µM*	28.3
Cc1ccc(C)c(S(=O)(=O)c2nnn3c2nc(NC(C)C)c2sccc23)c1	nt	nt	23.1µM*	?	nt
CCc1ccc(NC(=O)N(Cc2c[nH]c3ccccc23)C2CCCCC2)cc1	nt	nt	7.31µM*	6.51µM*	nt
CCn1cc(C(=O)O)c(=O)c2cc(F)c(N3CCN(C(=S)NC(=O)c4ccccc4Cl)CC3)cc21	1.2%	1.5%	?	?	7.7
c1ccc2c(OCCCN3CCCCCC3)cccc2c1	-4.2%	?	29.1µM*	23.1µM*	?
COc1cccc(Cn2c(=O)c(-c3ccc(Cl)cc3)nc3cnc(N4CCN(C)CC4)nc32)c1	nt	nt	3.1%	-27.5%	nt
COc1ccc(C(=O)Nc2ccc3nc4c(c(Nc5ccc(OC)c(OC)c5)c3c2)CCCC4)c(OC)c1	nt	nt	3.26µM*	2.91µM*	nt
